Experiment [1] has as its target RNA polymerase II-associated factor 1 homolog (UniProt Q8N7H5). The experiment can be described thus: cross-link between two proteins; cross-linking mass spectrometry.
Experiment [2] concerns the target Transcription elongation factor SPT6 (UniProt Q7KZ85). Nature of the experiment: cross-link between two proteins; affinity purification or IP with mass spectrometry; cross-linking mass spectrometry.

Consider “Transcription elongation factor SPT6, Q7KZ85”, for which, in experiment [1], the “listed as a hit” value was “yes”.

As for “DNA-directed RNA polymerase II subunit RPB1, P24928”, in experiment [2], the “listed as a hit” value is recorded as “yes”.
